A selection: hits, their analogues and other compounds. The true share with any hit is near 8.5%.
RGS12 GoLoco inh – blocks human Gai1 binding to RGS12 GoLoco peptide, red readout | Potency, µM (titrated, usually from 61.6 µM), inactives show at the top dose activity, negative = inhibition, most hits filed as inhibitors | 230,000 tested, 0.44% active | P63096 | Gai1:RGS12 GoLoco peptide FP, rhodamine, 10 min; active = well fitted inhibition curve with a large enough effect, not every such curve was filed as active; inactive = no such curve, though single readings can be large or run the other way; note: potency is the fitted concentration of half-maximal effect; nearly all actives have a fitted effect of over 30% in size
Target sequence (P63096 whole entry, looked up): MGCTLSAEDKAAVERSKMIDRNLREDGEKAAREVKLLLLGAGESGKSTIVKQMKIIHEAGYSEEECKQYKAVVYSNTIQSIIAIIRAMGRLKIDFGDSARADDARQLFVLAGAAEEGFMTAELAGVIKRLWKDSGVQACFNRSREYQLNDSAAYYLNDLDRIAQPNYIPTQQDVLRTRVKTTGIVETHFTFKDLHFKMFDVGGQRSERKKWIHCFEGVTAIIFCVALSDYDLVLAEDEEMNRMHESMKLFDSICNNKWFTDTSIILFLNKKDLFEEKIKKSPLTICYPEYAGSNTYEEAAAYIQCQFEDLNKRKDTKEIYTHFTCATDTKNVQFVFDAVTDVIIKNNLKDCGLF
FBPA coupling cs – counter-screen for Giardia aldolase inhibitors: coupling enzyme system. coupling enzyme system counterscreen, AmpLite Red fluorescence. activity change, negative = inhibition, % at 58.2 µM, hits read low. 290,000 tested, 0.67% active. AID 2472; in the data active = activity change below about -30%
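Coupling enzymes only (glyceraldehyde-3-phosphate) + compound, at 57.5 uM final, 10 min RT; add substrate/coupling/AmpLite Red mix, 20 min RT; fluorescence ex 525/em 598 nm. Actives flag coupling-system interference.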
Sfp PPTase inh – Sfp phosphopantetheinyl transferase inhibition; Q9F4F7; Biochemical Sfp PPTase activity, qHTS; Potency, µM, for inactives: largest response in the series, negative = inhibition, actives largely listed as inhibitors; 310,000 tested, 3.5% active; AID 1490;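 note: the enzyme is Sfp with the accession as filed and its product quenches rhodamine fluorescence; potency is the fitted concentration of half-maximal effect; 0% = enzyme reaction without inhibitor and -100% = no enzyme wells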
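Reaction rates are the 30-min fluorescence difference (ex 525, em 598 nm) in wells containing 15 nM Sfp, 5 uM rhodamine-CoA and 12.5 uM BHQ-2-YbbR at pH 7.6 with 10 mM MgCl2.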
JMJD2E inh – blocks human JMJD2E demethylase activity; B2RXH2; JMJD2E catalytic domain, FDH-coupled NADH fluorescence (FDH is formaldehyde dehydrogenase); Potency, µM (highest dose often 57.1 µM), inactives show at the highest dose activity change, negative = inhibition, usual class: inhibitors; 230,000 tested, 1.6% active; AID 2147; active = well fitted inhibition curve with a large enough effect, not every such curve was filed as active; inconclusive = small, poorly fitted or top-dose-only effect, or another doubt; inactive = no such curve, though single readings can be large or run the other way;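 note: potency is the fitted concentration of half-maximal effect; 0% = wells with enzyme and -100% = buffer wells without enzyme; nearly all actives have a fitted effect of over 50% in size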
Target sequence (B2RXH2 1-337 limits assumed): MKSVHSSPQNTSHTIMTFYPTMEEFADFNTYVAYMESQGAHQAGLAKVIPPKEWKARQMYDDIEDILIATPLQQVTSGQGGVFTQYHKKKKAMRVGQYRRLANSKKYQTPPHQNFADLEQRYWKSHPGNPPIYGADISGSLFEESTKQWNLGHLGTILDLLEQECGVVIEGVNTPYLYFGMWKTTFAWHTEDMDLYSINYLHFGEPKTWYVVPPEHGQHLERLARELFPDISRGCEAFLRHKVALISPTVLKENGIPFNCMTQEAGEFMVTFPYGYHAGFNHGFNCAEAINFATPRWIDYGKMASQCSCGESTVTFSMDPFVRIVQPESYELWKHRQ
NPSR antagonist – antagonists of human neuropeptide S receptor cAMP signaling; Q6W5P4; CHO-NPSR cells, cAMP TR-FRET, antagonist mode; Potency, µM (doses to about 38.3 µM), without a hit: at the top dose activity change, negative = inhibition, hits mostly inhibitors; 220,000 tested, 1% active; note: potency is the fitted concentration of half-maximal effect; nearly all actives have a fitted effect of over 50% in size
ALDH1A1 inh – blocks purified human ALDH1A1 activity; 220,000 tested, 7.3% active; P00352; Purified ALDH1A1, NADH fluorescence, propionaldehyde substrate; Potency, µM (series often up to 75.3 µM), for inactives: at the top dose activity, negative = inhibition, hits mostly inhibitors; active = well fitted inhibition curve with a large enough effect, not every such curve was filed as active; inconclusive = small, poorly fitted or top-dose-only effect, or another doubt; inactive = no such curve, though single readings can be large or run the other way;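 note: potency is the fitted concentration of half-maximal effect; plate controls were no enzyme wells and a reference inhibitor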
* = called active by the depositor; [ ] = another dose, or the depositor's remark. Unless noted, calls come from the whole dose curve; as a rule, active = well fitted curve in the direction sought with a large enough effect; inconclusive = small, poorly fitted or top-dose-only effect, or another doubt; inactive = no such curve, though single readings can be large; an effect the other way counts as inactive or inconclusive. Unless noted, % is set by controls: 0 for no effect and ±100 for the full control effect.

S=c1[nH]nc(-c2cc(-c3ccccc3)n[nH]2)n1/N=C/c1c(Cl)cccc1Cl was read as RGS12 GoLoco inh 1%, FBPA coupling cs 0, Sfp PPTase inh 40µM*, JMJD2E inh -21%, NPSR antagonist inconclusive and ALDH1A1 inh 5%.
Screening Cc1c(C(=O)N2CCCCC2)c(S(=O)(=O)N2CCc3ccccc32)c(C)n1C returned Sfp PPTase inh 0%.
`COc1cc(C(C#N)N2CCC(c3ccccc3)=N2)ccc1O` (configuration not stated) gave RGS12 GoLoco inh -1%, FBPA coupling cs 0, Sfp PPTase inh 4%, JMJD2E inh -14% and NPSR antagonist -12%.
CCC(=O)N1CCN(c2ccc(NC(=O)c3ccc([N+](=O)[O-])o3)cc2Cl)CC1 was read as RGS12 GoLoco inh 10%, FBPA coupling cs -11, Sfp PPTase inh 12%, JMJD2E inh 11%, NPSR antagonist 5µM* and ALDH1A1 inh 14µM*.
`CCN(CC)c1ccc(N=Cc2ccc(N(CC)CC)cc2O)cc1` gave RGS12 GoLoco inh 112%, FBPA coupling cs -13, Sfp PPTase inh inconclusive, JMJD2E inh inconclusive, NPSR antagonist -15%[46.1 µM] and ALDH1A1 inh 1.8µM*.
Screening COC(=O)c1cc(S(=O)(=O)NC2CCCCC2)cn1C returned Sfp PPTase inh 17%.
`COc1ccc(O)c(/C=C(\C#N)C(=O)Nc2ccccn2)c1` gave FBPA coupling cs -2 and Sfp PPTase inh 9%.
Screening Cc1ccc(C(C)C)c(Oc2nnnn2-c2ccccc2)c1 returned RGS12 GoLoco inh -3%, FBPA coupling cs 1, Sfp PPTase inh -10%, JMJD2E inh -4%, NPSR antagonist inconclusive and ALDH1A1 inh 18µM*.
`O=C(c1cnn2c(C(F)F)cc(-c3ccccc3)nc12)N1CCCc2ccccc21` gave RGS12 GoLoco inh -2%, FBPA coupling cs -1, Sfp PPTase inh 2%, JMJD2E inh 2%, NPSR antagonist inconclusive and ALDH1A1 inh 20µM*.
CCN(CC)c1ccc2c(c1)oc(=O)c1c(Cl)cc(=O)oc12 was read as RGS12 GoLoco inh 34%, FBPA coupling cs 0, Sfp PPTase inh -7%, JMJD2E inh -10%, NPSR antagonist 4µM* and ALDH1A1 inh 2.2µM*.
`CC(=O)c1cccc(OCc2cc(C(=O)NCCC3=CCCCC3)no2)c1` gave Sfp PPTase inh 4%.
`CN(C)C=Nc1c(Br)cc(Br)c2nonc12` gave RGS12 GoLoco inh -93%, FBPA coupling cs -43*, Sfp PPTase inh -14%, JMJD2E inh 8%, NPSR antagonist -6%[46.1 µM] and ALDH1A1 inh 0%.
`CCOC(=O)N1CCN(C(=O)CCC(=O)c2ccc(OCC)cc2)CC1` gave FBPA coupling cs 0 and Sfp PPTase inh 1%.
Screening O=C(O)c1ccccc1SC1CC(=O)N(c2ccc3c(c2)OCO3)C1=O (configuration not stated) returned RGS12 GoLoco inh -13%, FBPA coupling cs 1, Sfp PPTase inh 50µM*, JMJD2E inh -4%, NPSR antagonist 9% and ALDH1A1 inh 1.3µM*.
`CC(=C\c1ccccc1)/C=C1/SC(=S)N(C(C(=O)O)C(C)C)C1=O` (configuration not stated) gave RGS12 GoLoco inh 0%, FBPA coupling cs 1, Sfp PPTase inh -6%, JMJD2E inh -15%, NPSR antagonist -30% and ALDH1A1 inh -5%.
Screening S=c1[nH]nc(C2CCCCC2)n1/N=C/c1cccc(Cl)c1Cl returned FBPA coupling cs -1 and Sfp PPTase inh -3%.
O=C(Nc1ccc2oc(-c3cccnc3)nc2c1)c1ccc(Br)o1 was read as RGS12 GoLoco inh 30%, FBPA coupling cs -18, Sfp PPTase inh 50µM*, JMJD2E inh inconclusive, NPSR antagonist inconclusive and ALDH1A1 inh inconclusive.
COc1ccc(OC)c(NC(=O)CSC2=C(C#N)C(c3ccco3)C3=C(CCCC3=O)N2)c1 (configuration not stated) was read as RGS12 GoLoco inh 44%, FBPA coupling cs -2, Sfp PPTase inh -18%, JMJD2E inh -5%, NPSR antagonist -21%[46.1 µM] and ALDH1A1 inh inconclusive.
Screening Cc1ccc(S(=O)(=O)N/N=C/c2c(F)cccc2Cl)cc1 returned RGS12 GoLoco inh 3%, FBPA coupling cs -1, Sfp PPTase inh 13%, JMJD2E inh 7%, NPSR antagonist 21% and ALDH1A1 inh 28µM*.
Screening CCOC(=O)c1c(S(=O)(=O)NCCCc2ccco2)c(C)n(C)c1C returned FBPA coupling cs 0 and Sfp PPTase inh -18%.
`COc1ccc(NC(=O)/C=C/c2ccco2)cn1` gave RGS12 GoLoco inh 14%, FBPA coupling cs -4, Sfp PPTase inh -88%, JMJD2E inh -18%, NPSR antagonist -5% and ALDH1A1 inh 7.1µM*.
Screening C#CC[N+]1(CC#Cc2ccc(C)cc2)CCCCC1 returned RGS12 GoLoco inh 10%, FBPA coupling cs 1, Sfp PPTase inh 11%, JMJD2E inh -7%, NPSR antagonist 23% and ALDH1A1 inh -1%.
`O=C(NC(Cc1ccccc1)c1nc2ccccc2[nH]1)C1CC(=O)N(c2ccc3c(c2)OCCO3)C1` (configuration not stated) gave RGS12 GoLoco inh -9%, FBPA coupling cs -3, Sfp PPTase inh inconclusive, JMJD2E inh -6%, NPSR antagonist -25%[46.1 µM] and ALDH1A1 inh 10µM*.
Cc1ccc(C2=NN(C(=O)CCl)C(c3ccco3)C2)o1 (configuration not stated) was read as FBPA coupling cs 1 and Sfp PPTase inh 7%.
Screening CC(=O)c1ccccc1[N+](=O)[O-] returned RGS12 GoLoco inh 5% and ALDH1A1 inh -6%.
COc1ccc(NC(=O)CC2(CC(=O)O)CCCC2)cn1 was read as RGS12 GoLoco inh 4%, FBPA coupling cs 2, Sfp PPTase inh -5%, JMJD2E inh 0%, NPSR antagonist 6% and ALDH1A1 inh inconclusive.
Screening O=C(c1ccc2c(c1)OCO2)C1CCCN(C(=O)c2cnn(Cc3ccccc3)c2)C1 (configuration not stated) returned RGS12 GoLoco inh 13%, FBPA coupling cs 5, Sfp PPTase inh 12%, JMJD2E inh -18%, NPSR antagonist 1% and ALDH1A1 inh 25µM*.
